Ba/F3 V617F tox = reduce viability of Ba/F3 cells dependent on JAK2V617F; Ba/F3 EpoR-JAK2V617F viability, ATP luminescence; inhibition, % at 5.6 µM; hit rate 1.1% among 220,000;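 active means inhibition above the campaign mean plus 3 SD over all tested compounds, cut at about 24% in these data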;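 further: cytokine-independent growth of Ba/F3 cells driven by EpoR plus mutant JAK2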
IEC-6 tox = kills IEC-6 intestinal cells in KLF5 counter-screen; IEC-6 cytotoxicity, luminescence viability; inhibition, % at 5 µM; hit rate 0.78% among 290,000; in the data active means inhibition above about 22%
aSyn UTR inh = 5' untranslated region of α-synuclein, MLPCN primary screen; alpha-synuclein 5'UTR reporter, inhibitor activity; hit rate 0.82% among 300,000; AID 1813; inhibition, % (tested at 7.5 µM); in the data active means inhibition above about 60%;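 further: H4 neuroglioblastoma cells stably carrying SNCA 5'UTR luciferase fusion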
APP 5UTR inh = APP translation inhibition | inhibition, % at 2 µM | hit rate 0.82% among 190,000 | SH-SY5Y APP 5'UTR-luciferase reporter, luminescence;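 active means inhibition above a set limit, derived from the sample mean plus 3 SD, cut at about 45% in these data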
KLF5 inhibitor = inhibitors of KLF5 expression; DLD-1 KLF5 promoter-luciferase reporter, luminescence; inhibition, % at 5 µM; hit rate 0.23% among 290,000; AID 1700;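 active means inhibition above a per-plate limit of that plate's mean compound inhibition plus 3 SD, cut at about 60% in these data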;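 further: higher means less KLF5 promoter-driven luciferase light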
BaF3 tox = counter-screen for JAK2V617F inhibitors: parental Ba/F3 viability inhibitors; hit rate 1.1% among 220,000; CellTiter-Glo ATP luminescence; inhibition, % at 5.6 µM; AID 1486;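 active means inhibition above a per-campaign cutoff, the mean inhibition of all tested compounds plus 3 SD, cut at about 27% in these data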
Hits are given with their value; n = inactive; x = not tested or not shown; ! = not confirmed by another sample. A selection: hits, their analogues and other compounds. The true share with any hit is near 2.2%.

SMILES	Ba/F3 V617F tox	IEC-6 tox	aSyn UTR inh	APP 5UTR inh	KLF5 inhibitor	BaF3 tox
O=C(NC1CCCC1)c1cc(S(=O)(=O)N2CCCC2)ccc1Cl	x	n	n	x	n	x
CN1/C(=C\P(=O)(N(C)C)N(C)C)C(C)(C)c2ccccc21	61.1	n	n	n	n	62.4
COc1ccc2[nH]c(C)c(CCN(Cc3cccs3)C(=S)Nc3ccccc3)c2c1	33.8	n	n	n	n	46.5
COc1ccccc1N1CCN(CCCn2c(=S)[nH]c3ccccc3c2=O)CC1	x	n	n	x	n	x
CCOC(=O)C(C)Oc1cccc2c(=O)n(CC(=O)NCc3ccc4c(c3)OCO4)ccc12 (configuration not stated)	59.2	n	65.0	n	n	42.0
CCOc1ccc2c(c1)c(N=NC(=N)N)c(O)n2C	43.9	n	n	n	n	68.8
CCOC(=O)C1CCN(CC(C)(C)NS(=O)(=O)c2ccccc2)CC1	x	n	n	x	n	x
CCCOc1ccc(/C=C/C(=O)Nc2ccc([N+](=O)[O-])cc2)cc1	n	n	68.0	n	n	n
Cc1c(C(=O)C(=O)N2CCN(C)CC2)c2ccccc2n1C	n	n	n	n	n	n
O=C(c1ccc(Cl)cc1)C(Cn1cncn1)C(Sc1ccccc1)c1ccccc1 (configuration not stated)	n	n	n	51	n	n
O=C1C(=O)c2ccc(-c3ccccc3)cc2-c2ccccc21	n	n	118.6	n	n	n
CCCC(=NCCc1c(C)[nH]c2ccccc12)C1=C(O)CC(c2ccccc2)CC1=O (configuration not stated)	n	n	86	84	n	n
CCOc1ccc(C2C(C(=O)OC)=CN(C(C)c3ccccc3)C=C2C(=O)OC)cc1 (configuration not stated)	x	n	n	x	n	x
N=c1ccn(Cc2ccc(Cl)c(Cl)c2)cc1	89	n	n	n	n	75
Cc1cc(N2C(=O)C=CC2=O)c([N+](=O)[O-])cc1C	n	n	n	62.2	n	n
CC1=C/C(=N\OS(=O)(=O)c2ccccc2)C(C)=CC1=O	97	n	x	95	n	100
Cc1nc([N+](=O)[O-])c(Br)n1CC(=O)c1ccc(F)cc1	36.7	n	x	n	n	n
COc1ccc(Nc2cc3n(c(=O)n2)CCc2cc(OC)c(OC)cc2-3)c(C)c1	x	n	80	x	n	x
Cc1ccc(-c2cc[n+](Cc3ccccc3)cc2)cc1	85	n	x	n	n	73
N=c1ccn(Cc2cccc(Cl)c2)cc1	88	n	n	n	n	66
Cc1ccc(NC(=O)CCNS(=O)(=O)c2ccc3[nH]c(=O)oc3c2)cc1N(C)C	x	n	n	x	n	x
CN(C)CCCn1cnc2c(c1=N)C(c1ccccc1)c1ccc3ccccc3c1O2 (configuration not stated)	x	n	89.8	x	n	x
Cc1[nH]c(=S)[nH]c(=O)c1CCOc1ccccc1	n	n	n	n	n	n
COc1ccc(Nc2oc(COc3ccc(OC)cc3)nc2C#N)cc1	n	n	78	n	n	n
O=C(NCCCn1ccnc1)c1ccc(Cl)s1	x	n	n	x	n	x
SMILES	Ba/F3 V617F tox	IEC-6 tox	aSyn UTR inh	APP 5UTR inh	KLF5 inhibitor	BaF3 tox
Clc1ccc(-c2cnc3n2CCCCC3)cc1	n	n	n	n	n	n
Cc1ccc(NC(=S)NC(=O)C2CCC2)cc1C	x	n	n	x	n	x
CCN1CCN(Cc2ccc(NC(=O)c3ccc(C)c(NC(=O)N4CCNC4=O)c3)cc2C(F)(F)F)CC1	x	n	66.3!	x	n	x
Cc1cc(C(=O)Nc2c(F)cc(F)cc2Br)n(-c2ccccc2)n1	x	n	n	x	n	x
CCOC(=O)[C@@H]1[C@H]2COc3ccc(Br)cc3[C@H]2N2C(=O)N(c3cccc(Cl)c3)C(=O)[C@]12C	x	n	n	x	n	x
CCC(CO)[n+]1c(C)cc(/C=C2\Sc3ccccc3N2Cc2ccccc2)cc1C (configuration not stated)	68.5	n	x	n	n	61.2
CCOc1ccc(-n2c(SCC(=O)Nc3ccc(Br)cc3)nc3n[nH]c(C)c3c2=N)cc1	n	n	81.5	n	n	n
C=CCn1c(=O)c(C(=O)NCCN(CC)CC)c(O)c2ccccc21	n	n	x	n	n	46.5
O=C(Nc1cccc(C(=O)Nc2ccc(Cl)cn2)c1)c1ccccc1	x	n	n	x	n	x
CCCCc1ccc(S(=O)(=O)NCCc2ccncc2)cc1	n	n	n	n	n	n
CCC(=O)NC1CCN(C(=S)NC)CC1	n	n	n	n	n	61.5
CC(=O)Nc1ccccc1NC(=O)C(F)(F)F	n	n	n	n	n	n
CCN1CCN(S(=O)(=O)c2ccc(C(=O)Nc3sc4c(c3C(N)=O)CCN(CC)C4)cc2)CC1	x	n	n	x	n	x
O=C(CN1CCN(c2ccccn2)CC1)Nc1nc2ccccc2s1	x	n	n	x	n	x
COc1ccc(NS(=O)(=O)c2cccc(C(=O)N(C)Cc3ccc(SC)cc3)c2)cc1	x	x	n	x	x	x
COc1ccc2nc(C)cc(SCC(=O)N/N=C/c3ccc(O)cc3O)c2c1	n	n	80	n	n	n
Cc1cc(Br)ccc1NC(=O)C1CCN(C(=O)c2ccco2)CC1	x	n	n	x	n	x
c1ccc(-c2nnc(-c3ccccn3)s2)nc1	n	n	78	x	n	n
N#C/C(=C/c1ccc(N2CCOCC2)o1)c1nc2ccccc2[nH]1	n	n	x	n	n	n
O=C(O)CC(=O)Nc1ccc(Oc2ccc(C(F)(F)F)cn2)c(Cl)c1	n	n	65	n	n	n
O=C(N/N=C/c1ccc([N+](=O)[O-])o1)c1cc2ccccc2o1	n	n	66	x	n	n
O=C(CN(c1ccc(Cl)cc1)S(=O)(=O)c1ccc(Cl)c([N+](=O)[O-])c1)NCCc1ccccc1	n	n	105.8	n	n	n
CS(=O)(=O)c1nc(-c2ccccc2)cc(C(F)(F)F)n1	n	n	n	62	n	n
O=C(NCCCNC(=O)c1ccc(-c2cc(Cl)ccc2Cl)o1)c1cnccn1	x	n	n	x	n	x
CC(=O)Nc1ccc(S(=O)(=O)NCCCc2ccccc2)cc1	x	n	n	x	n	x
SMILES	Ba/F3 V617F tox	IEC-6 tox	aSyn UTR inh	APP 5UTR inh	KLF5 inhibitor	BaF3 tox
CC[n+]1ccc(C)c2cc(S(=O)C(F)(F)F)ccc21 (configuration not stated)	n	n	n	n	n	27
COc1ccc2c(c1)c(/C=N/Nc1nc3ccccc3[nH]1)c(C)n2C	n	n	n	x	n	53
COc1ccc(C(=O)Nc2ccc(N3CCN(C(=O)c4ccccc4)CC3)cc2)cc1[N+](=O)[O-]	n	n	n	n	n	n
CCOc1ccccc1-n1c(SCC(=O)Nc2ccc(CC)cc2)nc2n[nH]c(C)c2c1=N	n	n	83.6	n	n	n
COc1ccccc1CCn1c(N)cc(=O)[nH]c1=O	x	n	n	x	n	x
C=CCN(C(=O)CCc1ccccc1OC)c1nc(-c2ccc(S(C)(=O)=O)cc2)cs1	x	n	70.8	x	n	x
COc1ccccc1CCC(=O)OCC(=O)Nc1ccc(C(N)=O)cc1	x	n	n	x	n	x
Cc1cccc(NC(=O)[C@@H]2CCCN2C(=O)OC(C)(C)C)c1C	x	n	n	x	n	x
CN1/C(=C\C(=S)NC(=O)c2ccccc2Cl)C(C)(C)c2ccccc21	70	n	n	n	n	63
CN1/C(=C\C(=O)COC(=O)c2ccc(O)c(O)c2)C(C)(C)c2ccccc21	51.8	n	n	n	n	51.2
CC[N+](C)(CC)CC(=O)OCC1C(C)C=C(C)CC1C (configuration not stated)	27	n	n	x	n	34
CC(=O)Nc1ccc(C(=O)Nc2nc(-c3ccccn3)cs2)cc1	n	n	n	n	n	n

Screens: PubChem BioAssay, several laboratories
